Inconclusive results are not listed. Active and inactive are the calls of the source. How the source made its calls: active means hit-call score of the fitted dose curve at least 0.9, where 1 is the maximum; inconclusive means response in the unintended direction; inactive means score below 0.9.
target: Retinoic acid receptor RXR-alpha (Homo sapiens) (UniProt P19793); experiment: TOX21_TR_RXR_BLA_Antagonist_Followup_ratio: Tox21 Thyroid Hormone Receptor beta Retinoid X Receptor alpha (RXRa) Antagonism Beta-lactamase (BLA) Follow-Up Assay, Ratio (AID 2283972)
Sequence (P19793 whole entry, looked up, the tested form may be a part): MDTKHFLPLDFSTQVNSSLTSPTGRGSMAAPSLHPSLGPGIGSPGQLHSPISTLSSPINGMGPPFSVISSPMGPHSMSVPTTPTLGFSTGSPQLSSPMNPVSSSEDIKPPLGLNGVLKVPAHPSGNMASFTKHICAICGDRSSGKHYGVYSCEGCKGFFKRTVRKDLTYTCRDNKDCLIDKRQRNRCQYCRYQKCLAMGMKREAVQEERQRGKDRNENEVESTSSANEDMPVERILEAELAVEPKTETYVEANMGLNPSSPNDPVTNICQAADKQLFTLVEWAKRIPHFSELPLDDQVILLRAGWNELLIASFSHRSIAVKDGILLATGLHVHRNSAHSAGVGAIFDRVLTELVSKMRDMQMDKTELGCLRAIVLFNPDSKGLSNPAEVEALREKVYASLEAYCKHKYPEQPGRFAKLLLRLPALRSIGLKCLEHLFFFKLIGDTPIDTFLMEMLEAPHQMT
Description: GeneBLAzer RXRa-UAS-bla HEK293T assay (RXRa-bla) (ThermoFisherScientific Catalog No. K1697) was run in qHTS 1536 well format as a secondary assay for specificity of response in the TOX21_TR_GH3_LUC_Agonist assay.TOX21_TR_RXR_BLA_Antagonist_Followup_ratio is an assay readout measuring reporter gene via receptor activity and designed using inducible reporter (beta lactamase induction) detected with GAL4 b-lactamase reporter gene. The signal is derived from the ratio of cleaved (ch2) to uncleaved (ch1) reporter gene substrate used as the measure of target activity.Data from the assay component TOX21_TR_RXR_BLA_Antagonist_Followup_ratio was analyzed into 1 assay endpoint. This assay endpoint, TOX21_TR_RXR_BLA_Antagonist_Followup_ratio, was analyzed in the positive analysis fitting direction relative to DMSO as the negative control and baseline of activity. Using a type of inducible reporter, loss-of-signal activity can be used to understand changes in the reporter gene as they relate to the gene RXRA. Furthermore, this assay endpoint can be referred to as a primary readout, because this assay has produced multiple assay endpoints and this ratio serves a reporter gene function to understand target activity. To generalize the intended target to other relatable targets, this assay endpoint is annotated to the nuclear receptor intended target family, where subfamily is non-steroidal.
Cell Media Required: Growth (90% DMEM/F-12, 10% Fetal Bovine Calf Serum, 100U/ml Penicillin, 100 ug/ml Streptomycin), Assay (10ng/mL sodium selenite, 10 ug/mL humanapo-transferrin, […] uM ethanolamine, 10 ug/mL insulin, 500 ug/mL bovine serum albumin (BSA))Assay Protocol: RXRa-bla cells were seeded at 2,500/well in 6 uL of the assay medium containing phenol red-free DMEM with 2% charcoal-stripped FBS in 1,536-well black-wall/clear-bottom plates (Greiner Bio-One North America) usinga Multidrop Combi dispenser. After5-h incubation at 37C/5% CO2 for cell attachment, 23 nL of follow-up compounds dissolved in DMSO, 11 concentrations in triplicate, and the positive control (9-cis retinoic acid) were transferred to the assay plates using a Pintool station. The assay plates were incubated at 37C/5% CO2 for 16h. One microliter of LiveBLAzer FRET-B/GCCF4-AM substrate (Life Technologies) was added to each well using an FRD. After 2-h incubation at room temperature, the fluorescence intensity was measured using an Envision plate reader (Perkin Elmer). Data were expressed as the ratio of 460:530 nm.

Compound	outcome	AC50
COC1=CC(=O)O[C@@H](/C=C/c2ccc3c(c2)OCO3)C1	inactive	–
O=C(N[C@@H]1N=C(c2ccccc2F)c2cccc3c2N(CC3)C1=O)c1cc2ccccc2[nH]1	inactive	–
O=C1OC2(c3cc(Br)c(O)cc3Oc3c2cc(Br)c(O)[c]3[Hg])c2ccccc21 (stereo unspecified)	inactive	–
C=CC[C@]1(O)CC[C@H]2[C@@H]3CCC4=CC(=O)CCC4=C3C=C[C@@]21C	inactive	–
CCN(CC)CCO[C@H]1CC[C@@]2(C)C(=CC[C@@H]3[C@@H]2CC[C@]2(C)C(=O)CC[C@@H]32)C1	inactive	–
CCC(COC(=O)c1cc(OC)c(OC)c(OC)c1)(c1ccccc1)N(C)C (stereo unspecified)	inactive	–
CC[C@]1(O)CC[C@H]2[C@@H]3CCC4=CCCC[C@@H]4[C@H]3CC[C@@]21C	–	14.3 µM (active)
CC[n+]1ccccc1	inactive	–
O=c1oc2ccccc2c(O)c1Cc1c(O)c2ccccc2oc1=O	inactive	–
CN1C(=O)[C@@H](NC(=O)c2cc3ccccc3[nH]2)N=C(c2ccccc2)c2ccccc21	inactive	–
COc1cc([C@@H]2c3cc4c(cc3[C@@H](O)[C@H]3COC(=O)[C@H]23)OCO4)cc(OC)c1O	inactive	–

Reference: PubChem BioAssay (EPA / NIEHS)
